For this assay, the system named is MDA-MB-468 breast. Briefly: NCI-60 one-dose screen, 48 h (100 = growth as untreated, 0 = no growth, -100 = all killed).

About 83,000 compounds went through this panel and 20% of them were active in at least one assay; those are over-represented in the sample as a whole.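 Percent growth is the endpoint: 0 to 100 indicates growth inhibition (40 means 60% inhibition), 0 means no net growth, and negative values indicate cell death.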 Active and inactive are the calls of the source. The calls were made as follows: active = growth percent below 10; inactive = the rest.

For `O=C1NC(=O)C(=Cc2cccn2CCCCCn2c3ccccc3c(=O)c3ccccc32)C(=O)N1`, the growth (10 µM unless noted) is 107% (inactive).
Still for that read-out and setting: to `O=C(CC1(O)C(=O)Nc2ccc(Cl)cc21)c1ccc(C(=O)NCC2CCC3(CC2)OOC2(CCCCC2)OO3)cc1` (stereo not given) belongs 18% (inactive); to `O=C(O)C(O)C(O)C1[O][Sb]([c]2ccc([N+](=O)[O-])cc2)[O]C1CO` (stereo not given), 98.2% (inactive).
Still for that read-out and setting: to `c1ccc(COc2ccc3[nH]cc(CCN(Cc4ccccc4)Cc4ccccc4)c3c2)cc1` belongs 87.9% (inactive).
For `CC[C@H](C)[C@H](NC(=O)c1ncccn1)C(=O)N(C)[C@H](C[C@@H](OC(C)=O)c1nc(C(=O)N[C@@H](Cc2ccccc2)C[C@H](C)C(=O)OC)cs1)C(C)C`, the growth (10 µM unless noted) is 23% (inactive).
`CCC1(NC(=O)c2cc(F)c(F)c(F)c2F)C(=O)NC(=O)N(C(C)C)C1=O` (stereo not given): for the setting “10 µM unless noted”, the growth is 95.2% (inactive).
As for `OCCN=Cc1c[nH]c2ccccc12`, the growth (10 µM unless noted) is 119% (inactive).
As for `CCC(CO)NC1CCCCC1` (stereo not given), the growth (10 µM unless noted) is 73.6% (inactive).
On the same count and under the same terms, the same measure for `COC1=CC(=O)OC(CCc2ccc3c(c2)OCO3)C1` (stereo not given): 95.9% (inactive); for `CC(=O)Nc1ccc(NC(=O)c2ccc([As](O)O)cc2)cc1`: 92.5% (inactive).
Take `COC(=O)[C@@H](C)C[C@H](Cc1ccccc1)NC(=O)c1csc([C@@H](C[C@H](C(C)C)N(C)C(=O)[C@@H](NC(=O)[C@H]2CCCCN2C)C2CC2)OC(C)=O)n1`: the growth (10 µM unless noted) was 0.846% (active).
On the same count and under the same terms, to `CC12CC(=O)C3(SC#N)C(CCC4=CC(=O)CCC43C)C1CCC2=O` (stereo not given) belongs 24.5% (inactive); to `COc1ccc(/C=C\c2cc(OC)c(OC)c(OC)c2)c(NS(=O)(=O)c2ccc(F)cc2)c1O`, 15.9% (inactive); to `NC(=O)C(Br)c1ccccc1` (stereo not given), 57.5% (inactive).
On to `COC(=O)N[C@H]1CCc2c(Br)c(OC)c(OC)c(OC)c2-c2ccc(SC)c(=O)cc21`, for which, for the setting “10 µM unless noted”, the growth was -23.7% (active).
As to `CCOc1ccc(C(O)CN(C)Cc2ccccc2)cc1Cl` (stereo not given), where the note is “10 µM unless noted”, the growth was 100% (inactive).
The same measure, in the same setting: the same measure for `Nc1c(Cl)c(Cl)nc(C(=O)O)c1Cl`: 107% (inactive); for `O=C(CC1(O)C(=O)N(Cc2ccccc2)c2ccc(Cl)cc21)c1ccc(C(=O)NCC2CCC3(CC2)OOC2(CCCCC2)OO3)cc1` (stereo not given): 6.64% (active); for `FC(F)=C(F)c1ccccc1`: 105% (inactive).
For the compound `C=CC[n+]1ccc(-c2cc[n+](CC=C)cc2)cc1`, the growth (10 µM unless noted) is 66.6% (inactive).
Same read-out and setting: to `O=C1C2C(C(=O)[N]1[Hg][c]1cccs1)C1(Cl)C(Cl)=C(Cl)C2(Cl)C1(Cl)Cl` (stereo not given) belongs -83.7% (active); to `COc1cc(/C=C\c2cc(OC)c(OC)c(OC)c2)cc(N/C=C\C(=O)c2ccc(OC(F)(F)F)cc2)c1OC`, 27.2% (inactive); to `CCCN1C(=O)NC(=O)C(CC)(N2C(=O)c3c(F)c(F)c(F)c(F)c3C2=O)C1=O` (stereo not given), -50.8% (active).
Still for that read-out and setting: to `O=C(O)C1(Br)CC12c1ccccc1-c1ccccc12` (stereo not given) belongs 98.7% (inactive); to `CC(C)(N)Cc1ccccc1`, 114% (inactive); to `CC1=C[C@H]2O[C@@H]3C[C@@H](O)[C@](C)([C@@]2(C)CC1)[C@@]31CO1`, 28.7% (inactive).
As to `C=C(C)[C@@]12OC3(/C=C/C=C/CCCCC)O[C@@H]1[C@@H]1[C@@H]4O[C@]4(CO)[C@@H](O)[C@]4(O)C(=O)C(C)=C[C@H]4[C@@]1(O3)[C@H](C)[C@H]2OC(=O)c1ccccc1`, the growth (10 µM unless noted) was 56.5% (inactive).
Consider `CC[C@H](C)[C@H](NC(=O)[C@H]1CCCCN1C)C(=O)N(C)[C@H](C(=O)NC12CC(C(=O)N[C@@H](Cc3ccccc3)C[C@H](C)C(=O)OC)(C1)C2)C(C)C`, for which, where the note is “10 µM unless noted”, the growth was 116% (inactive).
With `O=C(O)c1ccccc1N(CCO)CCCl`, for the setting “10 µM unless noted”, the growth is 95.1% (inactive).
The same measure, in the same setting: the same measure for `Cc1cc(NC(=O)NCCOc2ccc(N3C(N)=NC(N)=NC3(C)C)cc2Cl)ccc1S(=O)(=O)F`: 29% (inactive).
Regarding `COc1ccc2c(c1)c(-c1nc(-c3c[nH]c4ncccc34)cs1)cn2CCCCN1CCOCC1`, the growth (10 µM unless noted) is 39.3% (inactive).
On to `CCC(CC)(c1ccccc1)C(OC(N)=O)c1ccccc1` (stereo not given), for which, under “10 µM unless noted”, the growth was 75.8% (inactive).
`[N-]=[N+]=NC(C(=O)O)c1ccccc1` (stereo not given): the growth (10 µM unless noted) is 126% (inactive).
Turning to `CC(=O)O[C@@H]1[C@@H]2O[C@H]2[C@@](C)(O)C(=O)[C@@H](C)C/C=C/[C@H]2[C@@H]3O[C@]3(C)[C@@H](C)C3[C@H](Cc4ccccc4)NC(=O)[C@@]312` (stereo not given in full), for the setting “10 µM unless noted”, the growth is 56.8% (inactive).
Turning to `C[C@]12CCc3sc(NCCc4ccccc4)nc3C1=CC[C@@H]1[C@@H]2CC[C@]2(C)C(=O)CC[C@@H]12`, where the note is “10 µM unless noted”, the growth was 32.9% (inactive).
On to `O=C1CCC2(O)[C@@H]3Cc4ccc(O)c5c4[C@]2(CCN3Cc2ccoc2)C1O5` (stereo not given in full), for which, where the note is “10 µM unless noted”, the growth is 97.3% (inactive).
Consider `CNC(=O)Oc1ccc(Cl)cc1SSc1cc(Cl)ccc1OC(=O)NC`, for which the growth (10 µM unless noted) was 85.2% (inactive).
On the same count and under the same terms, the same measure for `Cc1cc(N(CCCl)CCCl)ccc1C=Nc1ccc(-c2csc(-c3ccccc3)n2)cc1`: 3.69% (active); for `CN(C)C(=O)Oc1ccccc1-c1ccccc1`: 99.7% (inactive); for `Clc1ccc2nnnn2n1`: 35.6% (inactive).
As to `COc1cc2c(O[C@@H]3OC[C@H](OC(C)=O)[C@H](OC(C)=O)[C@H]3O)c3c(c(-c4ccc5c(c4)OCO5)c2cc1OC)C(=O)OC3`, for the setting “10 µM unless noted”, the growth is 55.4% (inactive).
As for `CC(=O)OCC1OC([S-])C(OC(C)=O)C(OC(C)=O)C1OC(C)=O.[Au+].c1ccc(CN2[CH-]N(Cc3ccccc3)C(c3ccccc3)=C2c2ccccc2)cc1`, the growth (4.75 µM) was -23.8% (active) and the growth (10 µM) is -41.9% (active).
As to `S=C(SSC(=S)N1CCCCC1)N1CCCCC1`, the growth runs as follows: (10 µM) 98.1% (inactive); (100 µM) -62.8% (active).

Source of the values: PubChem BioAssay (NCI).
